Measured values as given in PubChem BioAssay AID624481 (The Scripps Research Institute Molecular Screening Center, 2012).
Activity calls are given as the source filed them. Cut-off read from the data, not from the text of the source: active = inhibition above about 50%; inactive = the rest.

Molecular target: Prolyl endopeptidase-like (Mus musculus) (UniProt Q8C167)
Assay: mouse PREPL enzyme inhibition by screening hits – biochemical, gel-based competitive ABPP, fluorescence, HTS hits, PREPL inhibitor project (AID 624481)
Conditions: purified mouse PREPL, at 20 µM, stronger effect = higher value

Sequence of Prolyl endopeptidase-like (Mus musculus) (Q8C167 whole entry, looked up): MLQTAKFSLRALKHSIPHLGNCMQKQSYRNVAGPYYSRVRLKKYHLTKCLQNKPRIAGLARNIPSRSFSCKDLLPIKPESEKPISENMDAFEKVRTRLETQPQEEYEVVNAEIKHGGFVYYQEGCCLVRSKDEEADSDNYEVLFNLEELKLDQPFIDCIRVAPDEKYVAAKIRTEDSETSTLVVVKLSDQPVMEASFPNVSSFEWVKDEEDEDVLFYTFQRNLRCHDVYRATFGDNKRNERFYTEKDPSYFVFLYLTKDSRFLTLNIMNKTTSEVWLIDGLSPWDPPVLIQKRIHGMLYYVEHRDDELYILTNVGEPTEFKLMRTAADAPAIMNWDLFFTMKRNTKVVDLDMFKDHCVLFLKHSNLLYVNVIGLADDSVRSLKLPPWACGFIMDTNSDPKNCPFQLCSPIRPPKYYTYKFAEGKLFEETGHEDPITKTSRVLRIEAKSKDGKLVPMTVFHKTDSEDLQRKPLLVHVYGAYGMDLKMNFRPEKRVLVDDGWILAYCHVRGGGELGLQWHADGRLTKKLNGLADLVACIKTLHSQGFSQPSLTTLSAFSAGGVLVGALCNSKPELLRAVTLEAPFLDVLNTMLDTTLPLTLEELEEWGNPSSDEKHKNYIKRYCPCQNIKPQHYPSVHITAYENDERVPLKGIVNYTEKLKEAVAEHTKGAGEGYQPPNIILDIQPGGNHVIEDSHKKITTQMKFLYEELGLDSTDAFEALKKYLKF

inhibition, inactive:
c1ccc(-c2nc3ccccn3c2NC2CCCC2)nc1 -69%
C#CCOCCOCCOCCNc1nc(N2CCN(C(=O)CCCCCCCCCCNC(=O)[C@H](CCCCN)n3cc(CCO)nn3)CC2)nc(N2CCN(C(=O)CCCCCCCCCCNC(=O)[C@H](CCCCN)n3cc(C[C@@H](C)CC)nn3)CC2)n1 -141%
COc1ccc(Nc2nc(N3CCCC3)c3ccccc3n2)cc1 -50%
NC(=O)[C@@H]1CCCNc2c(I)cc([N+](=O)[O-])cc2C(=O)N[C@@H](CCCN=C(N)N)C(=O)N[C@@H](CCCN=C(N)N)C(=O)N1 -77%
Oc1sc(C=Nc2ccc(F)cc2)c2ccccc12 20%
CC(=O)Nc1ccc(C(=O)Cn2c3[n+](c4c(F)c(F)ccc42)CCCCC3)cc1 -42%
C[C@H]1CN([C@@H](C)CO)C(=O)c2cccc(NS(=O)(=O)c3ccc(Cl)cc3)c2O[C@@H]1CN(C)CC1CCCCC1 -24%
Nc1[nH]n2c(=O)c3c(nc2c1N=Nc1ccccc1)CCCC3 1%
Cn1c(NC(=O)C[n+]2cc(-c3ccc(Cl)c(Cl)c3)n3c2CCC3)cc(=O)n(C)c1=O -80%
Cc1ccccc1C(=O)N1CCN(c2ccc(NC(=O)CSc3ccc(Cl)cc3)cc2)CC1 -27%
O=C(C1=C[C@@H](c2ccc(Br)cc2)C[C@@H](OCc2ccc(CO)cc2)O1)N1CCN(Cc2ccc3c(c2)OCO3)CC1 -105%
O=C(c1ccccc1)N1CCN(c2ccc(NCc3ccc4c(c3)OCO4)cc2)CC1 -17%
